Results reported in the supplement of paper PMC9262897, “Low-cost anti-mycobacterial drug discovery using engineered E. coli” (Nature Communications, 2022).
Counter-ions that a name gives are not always drawn. ± gives the standard deviation of the averaged measurements.

Tests used:
Test in all cases: growth (OD600 after 10 h); higher = more growth (less inhibition)
[1] = tested on: E. coli TESEC Alr+ wild-type control; conditions: compound 0.1 mM; raw OD600 reference: median of DMSO wells 0.241, cell-free background 0.041
Experimental: (§1)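 TESEC Mtb Alr E. coli, or the Alr+ wild-type control, in 384-well plates with Prestwick library compounds at 0.1 mM and 1% DMSO, across arabinose induction levels of 1E3 to 1E7 nM. Growth is read as OD600 after 10 h at 37 °C in triplicate biological replicates.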

[2] = tested on: E. coli TESEC Mtb Alr; conditions: compound 0.1 mM
Experimental: as §1

[3] = tested on: E. coli TESEC Mtb Asd; conditions: compound 0.1 mM
Experimental: (§2)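 TESEC E. coli strains in which the native enzyme is deleted and replaced by arabinose-inducible Mtb Asd, DapB, CysH or TrpD, each grown in its selective medium. Strains were screened against the Prestwick library at 0.1 mM and 1% DMSO in 384-well format at low and high arabinose induction. Growth is read as OD600 after 10 h in triplicate.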

[4] = tested on: E. coli TESEC Mtb DapB; conditions: compound 0.1 mM
Experimental: as §2

[5] = tested on: E. coli TESEC Alr+ wild-type control; conditions: compound 0.1 mM; raw OD600 reference: median of DMSO wells 0.49, cell-free background 0.052
Experimental: (§3)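 TESEC Mtb Alr E. coli (ΔaraC ΔtolC ΔentC Δalr ΔdadX, arabinose-inducible Mtb Alr) or the Alr+ wild-type control strain, grown in defined M9-fructose medium without D-alanine in 96-well plates with Prestwick library compounds at 0.1 mM and 1% DMSO. Low Alr induction is 0.1 µM arabinose and high induction is 10 mM arabinose.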

[6] = tested on: E. coli TESEC Mtb Alr; conditions: compound 0.1 mM; remark: listed apart in the source
Experimental: as §3

[7] = arabinose 1000 nM, raw OD600 reference: median of DMSO wells 0.294, cell-free background 0.041
[8] = arabinose 10000 nM, raw OD600 reference: median of DMSO wells 0.264, cell-free background 0.041
[9] = arabinose 100000 nM, raw OD600 reference: median of DMSO wells 0.201, cell-free background 0.041
[10] = arabinose 1000000 nM, raw OD600 reference: median of DMSO wells 0.193, cell-free background 0.041
[11] = arabinose 10000000 nM, raw OD600 reference: median of DMSO wells 0.146, cell-free background 0.041
[12] = arabinose induction (level): High, raw OD600 reference: median of DMSO wells 0.331, cell-free background 0.041
[13] = arabinose induction (level): Low, raw OD600 reference: median of DMSO wells 0.417, cell-free background 0.041
[14] = arabinose induction (level): High, raw OD600 reference: median of DMSO wells […], cell-free background 0.041
[15] = arabinose induction (level): Low, raw OD600 reference: median of DMSO wells 0.227, cell-free background 0.041
[16] = arabinose 100 nM, raw OD600 reference: median of DMSO wells 0.413, cell-free background 0.052
[17] = arabinose 10000000 nM, raw OD600 reference: median of DMSO wells […], cell-free background 0.052

SMILES | growth [1] | growth [2, 7] | growth [2, 8] | growth [2, 9] | growth [2, 10] | growth [2, 11] | growth [3, 12] | growth [3, 13] | growth [4, 14] | growth [4, 15] | growth [5] | growth [6, 16] | growth [6, 17]
O=c1[nH]cnc2c1ncn2[C@H]1CC[C@@H](CO)O1 [Didanosine] | 0.18 ± 0.011 | 0.293 ± 0.023 | 0.27 ± 0.0051 | 0.16 ± 0.015 | 0.149 ± 0.0069 | 0.199 ± 0.0058 | 0.157 ± 0.0043 | 0.165 ± 0.013 | 0.18 ± 0.011 | 0.196 ± 0.048 | 0.503 ± 0.045 | 0.425 ± 0.0085 | 0.225 ± 0.019
CN1CCN(C2=Nc3ccccc3Oc3ccc(Cl)cc32)CC1 [Loxapine succinate] | 0.166 ± 0.0027 | 0.182 ± 0.0068 | 0.194 ± 0.0033 | 0.189 ± 0.0039 | 0.12 ± 0.0061 | 0.158 ± 0.0041 | 0.201 ± 0.029 | 0.214 ± 0.021 | 0.19 ± 0.0079 | 0.248 ± 0.079 | 0.399 ± 0.0093 | 0.381 ± 0.017 | 0.224 ± 0.014
CCCN[C@H]1CCc2nc(N)sc2C1 [Pramipexole dihydrochloride] | 0.237 ± 0.0095 | 0.289 ± 0.004 | 0.258 ± 0.0086 | 0.207 ± 0.015 | 0.191 ± 0.01 | 0.15 ± 0.0057 | 0.262 ± 0.068 | 0.334 ± 0.02 | 0.174 ± 0.013 | 0.209 ± 0.013 | 0.64 ± 0.0092 | 0.406 ± 0.013 | 0.363 ± 0.012
CN(C(=O)C(Cl)Cl)c1ccc(OC(=O)c2ccco2)cc1 [Diloxanide furoate] | 0.185 ± 0.0099 | 0.264 ± 0.018 | 0.256 ± 0.01 | 0.169 ± 0.0067 | 0.172 ± 0.0079 | 0.167 ± 0.004 | 0.366 ± 0.011 | 0.353 ± 0.024 | 0.2046 ± 0.0011 | 0.21 ± 0.02 | 0.609 ± 0.087 | 0.415 ± 0.016 | 0.374 ± 0.025
Cc1ncc([N+](=O)[O-])n1CCO [Metronidazole] | 0.244 ± 0.0028 | 0.291 ± 0.014 | 0.264 ± 0.0049 | 0.221 ± 0.036 | 0.177 ± 0.0036 | 0.144 ± 0.0031 | 0.378 ± 0.03 | 0.378 ± 0.013 | 0.202 ± 0.015 | 0.264 ± 0.052 | 0.426 ± 0.033 | 0.394 ± 0.021 | 0.347 ± 0.038
O=C1NCCN1c1ncc([N+](=O)[O-])s1 [Niridazole] | 0.0479 ± 0.0055 | 0.0513 ± 0.005 | 0.0413 ± 0.0019 | 0.0452 ± 0.0004 | 0.0407 ± 0.00045 | 0.0598 ± 0.023 | 0.0946 ± 0.0021 | 0.203 ± 0.07 | 0.161 ± 0.015 | 0.177 ± 0.022 | 0.0563 ± 0.002 | 0.119 ± 0.025 | 0.0512 ± 0.00072
CC1COc2c(N3CCN(C)CC3)c(F)cc3c(=O)c(C(=O)O)cn1c23 (stereo unspecified) [Ofloxacin] | 0.04363 ± 5.8e-05 | 0.0426 ± 0.00057 | 0.03877 ± 0.00015 | 0.0435 ± 0.0001 | 0.03957 ± 0.00029 | 0.044 ± 0.0001 | 0.0587 ± 0.0023 | 0.0597 ± 0.0025 | 0.0501 ± 0.0018 | 0.05347 ± 0.00015 | 0.0509 ± 0.00059 | 0.0542 ± 0.0012 | 0.05103 ± 0.00031
OCCN1CCN(CCCN2c3ccccc3Sc3ccc(Cl)cc32)CC1 [Perphenazine] | 0.0416 ± 0.00046 | 0.0411 ± 0.00082 | 0.0422 ± 0.00061 | 0.0431 ± 0.0021 | 0.04167 ± 0.00035 | 0.0462 ± 0.00053 | 0.0588 ± 0.0034 | 0.0626 ± 0.0018 | 0.0511 ± 0.001 | 0.0954 ± 0.078 | 0.0523 ± 0.0019 | 0.285 ± 0.2 | 0.0538 ± 0.00074
CCCCNc1c(C(=O)OCC)c(C)nc2c1cnn2CC [Tracazolate hydrochloride] | 0.15 ± 0.017 | 0.203 ± 0.049 | 0.13 ± 0.037 | 0.197 ± 0.051 | 0.077 ± 0.031 | 0.168 ± 0.031 | 0.165 ± 0.017 | 0.179 ± 0.014 | 0.156 ± 0.0092 | 0.194 ± 0.0047 | 0.335 ± 0.024 | 0.366 ± 0.0077 | 0.186 ± 0.042
NC[C@@H]1O[C@H](O[C@H]2[C@@H](O)[C@H](O[C@@H]3[C@@H](O)[C@H](N)C[C@H](N)[C@H]3O[C@H]3O[C@H](CO)[C@@H](O)[C@H](O)[C@H]3N)O[C@@H]2CO)[C@H](N)[C@@H](O)[C@@H]1O [Paromomycin sulfate] | 0.251 ± 0.0064 | 0.327 ± 0.0078 | 0.275 ± 0.0073 | 0.19 ± 0.0041 | 0.19 ± 0.013 | 0.163 ± 0.0039 | 0.496 ± 0.0058 | 0.447 ± 0.027 | 0.195 ± 0.0097 | 0.26 ± 0.034 | 0.535 ± 0.089 | 0.405 ± 0.014 | 0.333 ± 0.0043
CC(C)(C)NCC(O)c1cc(O)cc(O)c1 (stereo unspecified) [Terbutaline hemisulfate] | 0.251 ± 0.0065 | 0.301 ± 0.0057 | 0.265 ± 0.0072 | 0.238 ± 0.047 | 0.1766 ± 0.0011 | 0.163 ± 0.0049 | 0.293 ± 0.03 | 0.385 ± 0.042 | 0.226 ± 0.004 | 0.221 ± 0.013 | 0.504 ± 0.051 | 0.402 ± 0.0092 | 0.354 ± 0.026
Nc1ccc(/N=N/c2ccccc2)c(N)n1 [Phenazopyridine hydrochloride] | 0.152 ± 0.0064 | 0.172 ± 0.0075 | 0.251 ± 0.0051 | 0.144 ± 0.0084 | 0.184 ± 0.0075 | 0.16 ± 0.009 | 0.255 ± 0.039 | 0.22 ± 0.016 | 0.196 ± 0.01 | 0.189 ± 0.022 | 0.405 ± 0.014 | 0.414 ± 0.0063 | 0.301 ± 0.021
O=C(O)Cc1ccc(-c2ccccc2)cc1 [Felbinac] | 0.235 ± 0.0055 | 0.277 ± 0.023 | 0.245 ± 0.0027 | 0.163 ± 0.0054 | 0.173 ± 0.0071 | 0.1221 ± 0.00095 | 0.273 ± 0.054 | 0.434 ± 0.02 | 0.194 ± 0.014 | 0.206 ± 0.022 | 0.575 ± 0.04 | 0.396 ± 0.014 | 0.305 ± 0.0053
O=C(O)CN(CCN(CC(=O)O)CC(=O)O)CCN(CC(=O)O)CC(=O)O [Pentetic acid] | 0.049 ± 0.00062 | 0.0429 ± 0.00085 | 0.03913 ± 0.00012 | 0.04467 ± 5.8e-05 | 0.0427 ± 0.00091 | 0.0607 ± 0.00086 | 0.115 ± 0.02 | 0.0868 ± 0.024 | 0.0936 ± 0.0035 | 0.0709 ± 0.0042 | 0.0804 ± 0.0038 | 0.0559 ± 0.0086 | 0.061 ± 0.001
CCN(CCCCOC(=O)c1ccc(OC)c(OC)c1)C(C)Cc1ccc(OC)cc1 (stereo unspecified) [Mebeverine hydrochloride] | 0.157 ± 0.004 | 0.231 ± 0.0024 | 0.243 ± 0.0072 | 0.18 ± 0.0066 | 0.125 ± 0.0057 | 0.165 ± 0.0094 | 0.197 ± 0.026 | 0.396 ± 0.046 | 0.166 ± 0.012 | 0.252 ± 0.032 | 0.435 ± 0.016 | 0.4063 ± 0.003 | 0.311 ± 0.0053
OCCN1CCN(CC/C=C2/c3ccccc3Sc3ccc(Cl)cc32)CC1 [Zuclopenthixol dihydrochloride] | 0.0505 ± 0.0052 | 0.257 ± 0.0079 | 0.176 ± 0.005 | 0.1981 ± 0.0017 | 0.0779 ± 0.0011 | 0.14 ± 0.0078 | 0.205 ± 0.043 | 0.215 ± 0.011 | 0.179 ± 0.029 | 0.186 ± 0.038 | 0.049 ± 0.0005 | 0.156 ± 0.19 | 0.0523 ± 0.0015
CCC[C@@H]1C[C@@H](C(=O)N[C@@H]([C@H]2O[C@H](SC)[C@H](O)[C@@H](O)[C@H]2O)[C@@H](C)O)N(C)C1 [Lincomycin hydrochloride] | 0.0958 ± 0.0084 | 0.122 ± 0.011 | 0.086 ± 0.003 | 0.113 ± 0.0046 | 0.0692 ± 0.0033 | 0.0731 ± 0.00091 | 0.151 ± 0.017 | 0.204 ± 0.02 | 0.172 ± 0.03 | 0.179 ± 0.043 | 0.486 ± 0.057 | 0.443 ± 0.0099 | 0.12 ± 0.019
